± gives the standard deviation of the averaged measurements.
These molecules were tested on AEK1 (Tb927.3.2440) (assay: percent reduction in TR-FRET probe signal relative to DMSO control; higher = stronger displacement of ATP-site probe (binding)). Settings: 1 µM; incubation time 1 h.

SMILES	percent reduction in TR-FRET probe signal
CC(=O)Nc1cccc(-n2c(=O)n(C3CC3)c(=O)c3c(Nc4ccc(I)cc4F)n(C)c(=O)c(C)c32)c1	4.31 ± 12%
O=C(Nc1c[nH]nc1-c1nc2cc(CN3CCOCC3)ccc2[nH]1)NC1CC1	52 ± 14%
COc1cc2ncnc(Nc3ccc(Cl)cc3F)c2cc1OC	4.47 ± 2.8%
Cc1nc(N)sc1-c1ccnc(Nc2ccc(N3CCOCC3)cc2)n1	10.3 ± 6.7%
CN1CCN(C2CCN(C(=O)Nc3cc(Oc4ccc(NC(=O)C5(C(=O)Nc6ccc(F)cc6)CC5)c(F)c4)ccn3)CC2)CC1 [Golvatinib (E7050)]	0.527 ± 8%

Source: the supplement of paper PMC10720658
